The antibiotic and cytotoxicity screens of Wong et al. (2023)
Screen size: about 39,000 compounds; about 3,300 (8.5%) were called active. What follows is part of a selection rich in actives, with near analogues and random picks from the rest.

System: HepG2
Test: cytotoxicity call (relative viability < 0.9)
Conditions: 10 µM

Row | Compound | cytotoxicity call
1 | C[C@H](CO)N1C[C@H](C)[C@H](CN(C)S(=O)(=O)c2cn(C)cn2)Oc2ccc(NS(=O)(=O)c3cn(C)cn3)cc2CC1=O | inactive
2 | Cn1cnc(S(=O)(=O)N2CC[C@H](O)[C@@H]2Cc2cnn(C)c2)c1 | inactive
3 | CC(=O)OCC(=O)NCCCOc1cccc(CN2CCCCC2)c1.Cl | inactive
4 | C[C@@H]1CN([C@@H](C)CO)C(=O)c2cc(NS(=O)(=O)c3ccc(F)cc3)ccc2O[C@@H](C)CCCCO[C@@H]1CN(C)CC1CCCCC1 | inactive
5 | C[C@H](CO)N1C[C@H](C)[C@H](CN(C)S(=O)(=O)c2ccccc2)Oc2ccc(NC(=O)Nc3cccc4ccccc34)cc2C1=O | inactive
6 | C[C@H](CO)N1C[C@H](C)[C@H](CN(C)C(=O)Nc2cccc3ccccc23)Oc2ccc(NS(=O)(=O)c3ccc(Cl)cc3)cc2CC1=O | inactive
7 | O=C1c2ccccc2C(=O)c2c(NCCNCCO)ccc(NCCNCCO)c21 | active
8 | CO[C@@H]1CN(C)C(=O)c2cc(NC(=O)CC(F)(F)F)ccc2OC[C@@H](C)N(S(=O)(=O)c2cn(C)cn2)C[C@@H]1C | inactive
9 | O=C(C[C@@H]1CC=CCC[C@H](Cc2ccc(F)cc2)C(=O)OC[C@@H](Cc2c[nH]c3ccccc23)NC1=O)N[C@@H](CO)Cc1ccccc1 | inactive
10 | COc1ccc(CN(C)C[C@H]2OCCCC[C@H](C)Oc3ccc(NS(=O)(=O)c4ccc(Cl)cc4)cc3C(=O)N([C@H](C)CO)C[C@@H]2C)cc1 | inactive
11 | C[C@@H]1CN([C@H](C)CO)C(=O)c2cc(C#C[C@@H](C)O)cnc2O[C@@H]1CN(C)C(=O)CN1CCOCC1 | inactive
12 | COc1ccc([Si](C)(C)[C@H]2[C@H](CCO)O[C@@]3(C(=O)N(Cc4ccccc4)c4ccc(N5CCCCC5=O)cc43)[C@@H]2C)cc1 | inactive
13 | C[C@H](CO)N1C[C@H](C)[C@H](CN(C)C(=O)CN2CCOCC2)Oc2cc(C#Cc3cccc(F)c3)ccc2S1(=O)=O | inactive
14 | CO[C@H]1O[C@H](CO)[C@@H](OC(=O)Nc2cccc(F)c2)[C@H](OC(=O)Nc2ccccc2-c2ccccc2)[C@@H]1OC(=O)Nc1ccccc1-c1ccccc1 | inactive
15 | NC(=S)CS(=O)(=O)c1ccccn1 | inactive
16 | C[C@H](CO)N1C[C@H](C)[C@H](CN(C)C(=O)c2cnccn2)Oc2ncc(/C=C/c3ccccc3)cc2C1=O | inactive
17 | C[C@H](CO)N1C[C@H](C)[C@@H](CN(C)Cc2ccc(Cl)c(Cl)c2)OCCCC[C@H](C)Oc2ccc(NC(=O)CCC(F)(F)F)cc2C1=O | inactive
18 | C[C@H](CO)N1C[C@H](C)[C@H](CN(C)S(C)(=O)=O)OCCCC[C@H](C)Oc2ccc(NS(C)(=O)=O)cc2C1=O | inactive
19 | C[C@@H]1CN([C@@H](C)CO)C(=O)c2cc(NC(=O)Cn3cnnn3)ccc2O[C@H]1CN(C)C(=O)Nc1cccc2ccccc12 | inactive
20 | C[C@H]1CCCCO[C@H](CN(C)Cc2ccncc2)[C@@H](C)CN([C@@H](C)CO)C(=O)c2cc(NC(=O)Nc3ccc(C(F)(F)F)cc3)ccc2O1 | active
21 | COc1ccccc1C#Cc1ccc2c(c1)O[C@H](CN(C)Cc1cccnc1)[C@H](C)CN([C@H](C)CO)S2(=O)=O | inactive
22 | C[C@H](CO)N1C[C@H](C)[C@@H](CN(C)Cc2ccccc2)OCCCC[C@H](C)Oc2ccc(NC(=O)Nc3ccc(C(F)(F)F)cc3)cc2C1=O | active

Row | Compound | cytotoxicity call
23 | CC12CC3CC(C)(C1)CC(N)(C3)C2.Cl | active
24 | C[C@@H]1CN([C@@H](C)CO)C(=O)c2cc(NC(=O)Cc3ccccc3)ccc2O[C@@H](C)CCCCO[C@H]1CN(C)Cc1ccccc1 | inactive
25 | CC(C)=CCC1=C(O)C(=O)c2ccccc2C1=O | inactive
26 | Cc1noc(C)c1S(=O)(=O)N(C)C[C@@H]1Oc2ccc(NS(=O)(=O)c3ccc(Cl)cc3)cc2CC(=O)N([C@@H](C)CO)C[C@@H]1C | inactive
27 | COc1ccc(CN(C)C[C@H]2OCCCC[C@@H](C)Oc3ccc(NC(=O)Nc4c(C)noc4C)cc3C(=O)N([C@@H](C)CO)C[C@@H]2C)cc1 | inactive
28 | C[C@@H]1CN([C@H](C)CO)C(=O)Cc2cc(NC(=O)Nc3ccccc3)ccc2O[C@H]1CN(C)Cc1ccc(Oc2ccccc2)cc1 | active
29 | C[C@@H]1CN([C@@H](C)CO)C(=O)c2cccc(NC(=O)Nc3ccc(F)cc3)c2O[C@H]1CN(C)Cc1ccc(C(F)(F)F)cc1 | inactive
30 | Fc1ccc(Nc2ncnc3sc(-c4ccccc4)cc23)cc1 | inactive
31 | C[C@@H]1CCCCO[C@H](CN(C)CC2CCCCC2)[C@H](C)CN([C@H](C)CO)C(=O)c2cc(NC(=O)Nc3ccc(C(F)(F)F)cc3)ccc2O1 | active
32 | Cc1noc(C)c1NC(=O)Nc1ccc2c(c1)CC(=O)N([C@@H](C)CO)C[C@@H](C)[C@H](CN(C)C(=O)Nc1cccc3ccccc13)O2 | active
33 | CCOC(=O)c1c(C)cc(O)cc1O | inactive
34 | C[C@@H]1CN([C@@H](C)CO)C(=O)c2cc(NC(=O)Nc3ccc4c(c3)OCO4)ccc2O[C@@H](C)CCCCO[C@@H]1CN(C)C(=O)Cc1ccccc1 | inactive
35 | C/N=C1/S[C@@H]2CS(=O)(=O)C[C@@H]2N1C | inactive
36 | C[C@@H]1CCCCO[C@@H](CN(C)C(=O)C2CCCCC2)[C@@H](C)CN([C@H](C)CO)C(=O)c2cc(NC(=O)Nc3ccc(C(F)(F)F)cc3)ccc2O1 | inactive
37 | C[C@@H]1CN([C@H](C)CO)C(=O)c2cc(NC(=O)C3CCCCC3)ccc2O[C@@H](C)CCCCO[C@@H]1CN(C)Cc1ccc2c(c1)OCO2 | active
38 | C[C@H]1CN([C@@H](C)CO)C(=O)Cc2cc(NC(=O)Nc3cccc4ccccc34)ccc2O[C@@H]1CN(C)C(=O)NC1CCCCC1 | inactive
39 | CCOC(=O)C(C)(C)Oc1ccc(Cl)cc1 | inactive
40 | CC(C)NC(=O)Nc1ccc2c(c1)C(=O)N([C@@H](C)CO)C[C@@H](C)[C@H](CN(C)Cc1ccc(-c3ccccc3)cc1)O2 | inactive
41 | CCCCS(=N)(=O)CC[C@@H](N)C(=O)O (stereo partly drawn) | inactive
42 | Nc1nccs1 | inactive
43 | COCC(=O)N1C[C@@H](C)[C@@H](OC)CN(C)C(=O)c2cc(NC(=O)c3cc(C)on3)ccc2OC[C@@H]1C | inactive
